Test results as given in paper PMC4336329 (PLoS ONE, 2015).
About 14,000 (4.5%) of roughly 310,000 compounds showed an effect of 50% or more. Effects have a minus sign here. This excerpt belongs to a sample that is enriched for strong results.
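Note: peak tail current of the secondary pulse compared with the same well before compound.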

What follows are compounds tested against human ether-à-go-go-related gene (hERG) potassium channel (human, UniProt Q12809) (assay: primary screen, population patch clamp on CHO cells stably expressing hERG; higher = less effect of the substance).
Sequence of human ether-à-go-go-related gene (hERG) potassium channel (Q12809 whole entry, looked up): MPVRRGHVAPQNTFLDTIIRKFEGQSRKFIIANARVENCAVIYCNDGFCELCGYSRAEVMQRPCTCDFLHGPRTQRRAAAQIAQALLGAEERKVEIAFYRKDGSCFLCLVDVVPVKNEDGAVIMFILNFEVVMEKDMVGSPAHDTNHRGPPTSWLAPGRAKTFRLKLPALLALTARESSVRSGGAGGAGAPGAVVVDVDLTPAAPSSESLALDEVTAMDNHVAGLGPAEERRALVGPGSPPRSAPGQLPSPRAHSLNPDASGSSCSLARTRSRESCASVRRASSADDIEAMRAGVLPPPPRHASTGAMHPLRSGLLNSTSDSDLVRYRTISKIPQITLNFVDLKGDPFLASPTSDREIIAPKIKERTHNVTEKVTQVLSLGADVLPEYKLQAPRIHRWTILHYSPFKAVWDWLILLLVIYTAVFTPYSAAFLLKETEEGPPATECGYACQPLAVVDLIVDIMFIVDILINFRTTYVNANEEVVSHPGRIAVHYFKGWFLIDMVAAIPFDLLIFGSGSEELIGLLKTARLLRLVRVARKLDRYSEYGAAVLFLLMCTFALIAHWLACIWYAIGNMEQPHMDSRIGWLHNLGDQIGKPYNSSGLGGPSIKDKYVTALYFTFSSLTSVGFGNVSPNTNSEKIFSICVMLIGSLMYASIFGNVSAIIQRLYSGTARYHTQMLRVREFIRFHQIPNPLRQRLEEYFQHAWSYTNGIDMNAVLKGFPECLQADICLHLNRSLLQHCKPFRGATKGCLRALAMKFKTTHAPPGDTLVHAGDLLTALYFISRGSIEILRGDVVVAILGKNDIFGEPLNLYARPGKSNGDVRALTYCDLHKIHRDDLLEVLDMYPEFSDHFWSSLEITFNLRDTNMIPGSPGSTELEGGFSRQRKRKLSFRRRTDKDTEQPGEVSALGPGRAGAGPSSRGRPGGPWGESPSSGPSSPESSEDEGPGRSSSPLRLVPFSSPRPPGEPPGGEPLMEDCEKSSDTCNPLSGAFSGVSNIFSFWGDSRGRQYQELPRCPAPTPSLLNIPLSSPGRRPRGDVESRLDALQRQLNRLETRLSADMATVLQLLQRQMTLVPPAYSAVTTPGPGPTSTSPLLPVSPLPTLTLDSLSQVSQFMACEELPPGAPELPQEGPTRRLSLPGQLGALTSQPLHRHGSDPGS
In the case of `CCOc1ccc(NC(=O)CN(C)C(=O)/C=C/c2ccco2)cc1OCC`, the “hERG current change (%, negative = inhibition) at 10uM” value was -61.2%. For `Cc1ccccc1OCC(=O)N/N=C/c1cccc(Oc2ccc([N+](=O)[O-])cc2[N+](=O)[O-])c1`, the “hERG current change (%, negative = inhibition) at 10uM” value was 5.59%. `COc1ccc(-n2nc(C(=O)NCC(=O)Nc3ccccn3)c3ccccc3c2=O)cc1` was tested, and the “hERG current change (%, negative = inhibition) at 10uM” value was 10.6%. With `COc1ccc(C(c2nnnn2Cc2ccccc2)N2CCN(C(=O)c3ccco3)CC2)cc1OC.Cl` (centres unmarked) the “hERG current change (%, negative = inhibition) at 10uM” value was -19.9%. `COc1cccc(NC(=O)CCN2C(=O)c3cccc([N+](=O)[O-])c3C2=O)c1` was tested, and the “hERG current change (%, negative = inhibition) at 10uM” value was -3.85%. `CCCn1nnc(NC(=O)c2ccc(-c3cccc(Cl)c3)o2)n1` was tested, and the “hERG current change (%, negative = inhibition) at 10uM” value was -55.3%. In the case of `COc1cc2c(cc1OC)C(C)N(Cc1ccc3c(c1)OCO3)CC2` (centres unmarked), the “hERG current change (%, negative = inhibition) at 10uM” value was -3.76%. In the case of `O=c1ccnc(NCCc2ccccc2)[nH]1`, the “hERG current change (%, negative = inhibition) at 10uM” value was 12.7%. For `CCOc1ccc(/C=N/NC(=O)CN2CCSCC2)cc1`, the “hERG current change (%, negative = inhibition) at 10uM” value was 1.7%. In the case of `C=CCc1ccccc1OCC(O)CN1CCN(C(=O)OCC)CC1.Cl` (centres unmarked), the “hERG current change (%, negative = inhibition) at 10uM” value was -11.3%. For `O=C(NCCc1ccc(Cl)cc1)c1ccc(CS(=O)Cc2ccccc2Cl)o1` (centres unmarked), the “hERG current change (%, negative = inhibition) at 10uM” value was -30%. `CCc1nnc(NC(=O)CSc2ccc(-c3nc4ccccc4[nH]3)cn2)s1` was tested, and the “hERG current change (%, negative = inhibition) at 10uM” value was 5.82%. With `COc1cc(NC(=S)NC(=O)c2ccccc2C)ccc1NC(=O)c1cccs1` the “hERG current change (%, negative = inhibition) at 10uM” value was -1.24%. In the case of `C=CCn1c(COc2ccc(Cl)cc2)nnc1SCc1ccc(C#N)cc1`, the “hERG current change (%, negative = inhibition) at 10uM” value was -69.8%. `Cn1c(SCc2ccc([N+](=O)[O-])cc2)nnc1-c1cccnc1` was tested, and the “hERG current change (%, negative = inhibition) at 10uM” value was -18%. With `O=C(COc1ccccc1)N1CCCCCCC1` the “hERG current change (%, negative = inhibition) at 10uM” value was 3.25%. In the case of `Cc1ccc(C(=O)N/C(=C/c2cccs2)C(=O)NCCCn2ccnc2)cc1`, the “hERG current change (%, negative = inhibition) at 10uM” value was -71.9%. In the case of `O=C(Nc1ccccc1N1CCN(C(=O)c2ccccc2)CC1)c1ccc(Cl)cc1`, the “hERG current change (%, negative = inhibition) at 10uM” value was -73.2%. With `CC(=O)N1CCN(C(=O)COC(=O)COc2ccc(C#N)cc2)CC1` the “hERG current change (%, negative = inhibition) at 10uM” value was 4.54%. `COc1ccc2c(c1)C=C([C@@H]1C[C@H]3CN(c4ccccc4)C(=O)[C@]34CCCN14)CO2` was tested, and the “hERG current change (%, negative = inhibition) at 10uM” value was -49.2%. In the case of `O=C(CSc1nnc(NC(=O)c2ccccc2F)s1)Nc1ccccc1F`, the “hERG current change (%, negative = inhibition) at 10uM” value was 30.9%. For `C=CCn1cccc(C(=O)Nc2ccc(F)cc2)c1=O`, the “hERG current change (%, negative = inhibition) at 10uM” value was -24.8%. In the case of `CC(C)Cn1c(N)c(C(=O)COC(=O)[C@H](C)NC(=O)c2ccccc2Cl)c(=O)n(C)c1=O`, the “hERG current change (%, negative = inhibition) at 10uM” value was -53.1%. For `CCOc1ccccc1NC(=O)CN1CCN(C(=O)C2CCCO2)CC1` (centres unmarked), the “hERG current change (%, negative = inhibition) at 10uM” value was -10.6%. In the case of `COc1ccc(N2CCN(C(=O)c3ccccc3F)CC2)c([N+](=O)[O-])c1`, the “hERG current change (%, negative = inhibition) at 10uM” value was -51.3%. With `Cc1oc(-c2ccccc2F)nc1CS(=O)CC(=O)NCc1cccs1` (centres unmarked) the “hERG current change (%, negative = inhibition) at 10uM” value was -12%. In the case of `O=C(NCc1ccccc1)/C(=C/c1cccc([N+](=O)[O-])c1)NC(=O)c1ccco1`, the “hERG current change (%, negative = inhibition) at 10uM” value was -61.2%. With `CCOc1ccc(OCCN2CCCCC2)cc1.O=C(O)C(=O)O` the “hERG current change (%, negative = inhibition) at 10uM” value was -21.7%. `O=C(NCc1ccccn1)c1ccc(OC2CCN(Cc3ccccc3)CC2)cc1` was tested, and the “hERG current change (%, negative = inhibition) at 10uM” value was -10.2%. With `Cc1cccc(N(Cc2ccccc2)C(=O)c2cc(S(=O)(=O)N3CCOCC3)ccc2Cl)c1` the “hERG current change (%, negative = inhibition) at 10uM” value was -13.3%. With `CCOC(=O)C1CCCN(C(=O)/C=C/c2ccc([N+](=O)[O-])cc2)C1` (centres unmarked) the “hERG current change (%, negative = inhibition) at 10uM” value was -64.8%. With `Cc1cccc(NC(=O)c2oc3c(c2C)C(=O)CC(C)(C)C3)n1` the “hERG current change (%, negative = inhibition) at 10uM” value was -14.9%. In the case of `COc1ccc(Cl)cc1NC(=S)NCCc1ccc(S(N)(=O)=O)cc1`, the “hERG current change (%, negative = inhibition) at 10uM” value was 5.52%. `COc1cccc(C(=O)Nc2ccc(N3CCN(C(=O)c4cccs4)CC3)cc2)c1` was tested, and the “hERG current change (%, negative = inhibition) at 10uM” value was -19.7%. In the case of `Cc1cc(C)c(NC(=S)NC(=O)c2c(Cl)c(C)nn2C)c([N+](=O)[O-])c1`, the “hERG current change (%, negative = inhibition) at 10uM” value was 12.2%. With `O=C(CSc1ncnc2c1oc1ccccc12)Nc1cccc(C(F)(F)F)c1` the “hERG current change (%, negative = inhibition) at 10uM” value was 11%. `Cc1ccsc1/C=C1\C(=O)NC(=S)N(C)C1=O` was tested, and the “hERG current change (%, negative = inhibition) at 10uM” value was 15.3%. For `CCC(CO)NCc1ccc(OCC(=O)Nc2cccc(C(F)(F)F)c2)c(OC)c1` (centres unmarked), the “hERG current change (%, negative = inhibition) at 10uM” value was -43.6%. With `Cc1cc(-n2cnnn2)cc(C)c1S(=O)(=O)NCCOc1ccccc1` the “hERG current change (%, negative = inhibition) at 10uM” value was -38.5%. For `COc1ccc(-c2noc(CN(Cc3nccn3C)C(C)C)n2)cc1`, the “hERG current change (%, negative = inhibition) at 10uM” value was -6.99%. In the case of `CCOC(=O)c1ccc(Oc2coc3cc(O)ccc3c2=O)cc1`, the “hERG current change (%, negative = inhibition) at 10uM” value was 17.6%. `CN(C)S(=O)(=O)c1cccc(C(=O)NCCNC(=O)c2cccc(S(=O)(=O)N(C)C)c2)c1` was tested, and the “hERG current change (%, negative = inhibition) at 10uM” value was 15.9%. For `O=C(CC1(O)C(=O)N(CN2CCOCC2)c2ccccc21)c1ccccc1` (centres unmarked), the “hERG current change (%, negative = inhibition) at 10uM” value was -70.4%. With `Cc1ccccc1NC(=O)Cn1c(=O)sc2ccccc21` the “hERG current change (%, negative = inhibition) at 10uM” value was -0.661%.
